Source: the supplement of paper PMC3334620
In all, about 33,000 sequences were measured (“E-score (-0.5 to 0.5)”: median about -0.0034, highest 2% from about 0.25 on). The entries come from a sample that favours the highest values as a whole.

Target: T1, Yap3 (UniProt P38749)
T1 sequence: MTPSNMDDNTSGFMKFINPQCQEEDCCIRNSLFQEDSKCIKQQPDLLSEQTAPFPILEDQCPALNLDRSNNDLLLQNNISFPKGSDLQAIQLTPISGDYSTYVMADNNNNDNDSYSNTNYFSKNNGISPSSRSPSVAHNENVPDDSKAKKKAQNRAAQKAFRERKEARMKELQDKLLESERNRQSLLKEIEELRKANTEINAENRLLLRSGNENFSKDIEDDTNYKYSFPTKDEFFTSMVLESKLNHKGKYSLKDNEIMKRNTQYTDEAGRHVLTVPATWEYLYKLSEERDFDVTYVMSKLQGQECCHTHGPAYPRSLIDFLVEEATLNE
Assay: PBM E-score (8-mer binding enrichment) (E-score (-0.5 to 0.5)); higher = stronger / more preferred TF binding
Details: protein concentration: 100 nM; construct: GST-full length
In short: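 Detection of bound protein used fluorescent anti-GST, with scans normalised by masliner. The proteins were GST-tagged yeast transcription factors applied at about 100-200 nM to universal all-10-mer Agilent arrays made double-stranded by primer extension. Each ungapped eight-base word, pooled with its reverse complement, was scored with an E-score from the Universal PBM Analysis Suite.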

Sequence	PBM E-score
CTTAACAC	0.114
CGGAGCAG	-0.191
AGCTTGCG	-0.219
ATATTACG	0.412
AGAGAATA	0.208
GTATGATA	0.282
AATTCGCT	0.289
CAATGAAA	0.077
CATTACAA	0.28
ACTACGAA	0.099
CGCTCACC	-0.0419
GAAAATTA	0.207
CTCCTATA	-0.191
GTGAGTAA	0.154
ATAAGTCC	0.0332
AGTGCTCG	-0.11
ATATATAT	0.231
GATTAGTA	0.218
ACACATAG	-0.0796
CATAATGG	-0.033
CATAAGAA	0.21
ATTGAAAT	0.263
CATATATA	0.227
GTCAAGTA	-0.12
GATTCACA	0.00517

Sequence	PBM E-score
ACATAAGA	0.185
CATTTGAC	0.0765
ATTAGGTC	0.286
ATAAAGTC	0.133
GATATGCC	-0.0864
AACTAGCT	-0.0564
AACTTTTC	0.0947
AACCATAC	0.0832
CATACGTA	0.156
CTAAGCAA	-0.0294
AGTTATTC	0.096
GGTTCTAA	0.218
ACATGGGT	-0.0457
ATTAATCC	0.0925
AATGCATG	0.188
ATTAAAAG	0.0983
CTCCTTCC	-0.171
CCGAACCA	-0.116
CCTTTGGA	-0.218
ACAATACG	0.0668
TAATACAA	0.279
ATAGAGGA	-0.186
GACATGTA	0.162
CTTAATCA	0.166
GGGTAGAC	-0.216

Sequence	PBM E-score
AAGCGGAC	-0.025
CGCCATCC	-0.247
GGATTGCC	-0.116
GTACTGAA	0.117
GAATTAGA	0.136
GCGCGCGC	0.29
AGATCCTA	0.0833
CACTGGAC	-0.0821
ACACATGT	0.0237
CTCTAAAC	0.167
AAAAGTGA	0.132
ATCCAGTG	0.0972
GCAAAACC	-0.0668
ATTATTCC	0.248
ACCATCAC	0.0126
CACCACGG	-0.366
ATAAGAAT	0.207
ACTGAAAG	0.114
CCTATTGA	0.0457
CTATGGGA	-0.103
CATAATCG	0.187
AATAATTA	0.316
AGGAATAA	0.156
ACCGCGAA	-0.00285
CTTTGTTC	0.0752

Sequence	PBM E-score
ACCAAAAC	0.104
AATATTAA	0.346
TCTTCAAA	0.0414
ATAAAATA	0.298
ACGTAAGA	0.23
ATATGAGA	0.196
AGAAGTCG	0.0232
GATACAAA	0.162
CGTAATAA	0.29
AAGGTAAC	0.121
GATTAGAA	0.0967
CTTTAATC	0.152
AGTACGTG	-0.0755
AATAACAT	0.164
ACAAATAC	0.293
ATTAGATC	0.0781
AAAATTTT	0.246
ATATCATG	0.101
ACCTTCAG	-0.0617
GAACCCTA	-0.054
AATAGCGA	0.24
AACTAATA	0.342
AGGCTATC	-0.203
AAATGAGT	0.23
ACATAATG	0.211

Sequence	PBM E-score
AAAGATCT	-0.0503
CGTGGTCA	-0.112
ACGTGTTG	0.0914
CCAACCGG	-0.193
GTGACTCA	0.0409
CAAGAACA	-0.0451
AATTAGTA	0.369
ATATTACA	0.226
ACTAATAT	0.301
CGTCGCAG	-0.0218
ATTACGCA	0.233
AATAGAAA	0.138
ATTAAAAA	0.285
ATCCAACC	0.00913
CGTGAACC	-0.157
GAACGGTA	0.083
TAAGTAGA	0.109
CCAGGTCC	-0.307
AGAATAAG	0.11
ATTATGTA	0.267
GAAATCCA	0.0886
GGGATTGA	-0.173
CCACTAGC	-0.158
ACACCACC	-0.209
GAAGCCTC	-0.198

Sequence	PBM E-score
ACGCCGCG	-0.0869
GAGAAACA	0.218
AAAGACCT	0.0294
CTACTCTC	-0.0538
AAGCACTT	-0.0376
AGAGGAAG	-0.0758
ATAATAAT	0.26
AATCAGAA	0.0468
ATTTGTAC	0.0689
AGTATTTA	0.16
CGCAGGTA	-0.116
ATCAGGCA	-0.0855
ACAATAAA	0.106
AATATCAT	0.277
ATATCAAT	0.268
AGATCACG	0.128
GACGGGGA	-0.164
ACTCTACC	0.0336
GGCTTCCC	-0.127
GAATGGAA	0.131
AAATAAAT	0.241
AACGGATA	0.255
ATAGATTG	0.119
AAGTCTCC	-0.0848
GTGATCGA	0.282

Sequence	PBM E-score
CATATAAG	0.113
GTAATTTA	0.238
GCCCAGCA	-0.301
AGTCGACC	-0.0691
CACTGCTA	0.025
TGCGTGAA	0.107
TATTTCGA	0.293
GCAAATAC	0.0311
ACATGTAA	0.184
CAAACTAA	0.25
ATTCATTA	0.174
CTGTATGC	-0.0877
CTTAGTAC	0.0262
CTTAGTAA	0.429
CAGACAAC	0.0898
TAAAGATA	0.254
CTAAAATA	0.148
TATTAATA	0.301
AGGGGCAA	0.0575
ACCACAGT	0.143
CTTTAATA	0.285
CCAATTAC	0.274
GAGAGAAA	0.0853
AACCTTCG	0.0416
AATTATAA	0.224

Sequence	PBM E-score
CCATGTAG	-0.014
ACGCAAGT	-0.0875
ACAAGAAA	0.268
GTTCATTA	0.259
AGCCCTAG	-0.106
GATAATCA	0.221
AACTAATT	0.149
ACAACAGA	-0.0683
CAAATGAC	0.0524
CGTCCTTC	0.0406
GTTATGAA	0.172
ATATATTA	0.32
CTCGCGAC	0.068
CGGAAGAC	-0.00677
ACAACAGC	0.0808
ATGTGTTA	0.2
CAAGGATG	-0.0177
GTGTATGA	0.0534
ATGTGATA	0.255
CGAGCTGA	0.081
GGCTGGGA	-0.103
AGTAGATA	0.273
TAAACTAA	0.282
AATGTATG	0.0768
CACATAAC	-0.0392

Sequence	PBM E-score
ACAACATG	0.136
ACTGGTAA	0.184
CTAATGGA	-0.0109
AAGAATCC	-0.111
AATTACTA	0.325
CGTATCGC	0.0192
ACCACTCG	0.0759
AGAATGCC	-0.00977
CACATTAC	0.276
GTGTAGTA	0.0243
CAATAATA	0.237
GACGAAAA	0.264
AATTTCAG	0.0354
GATAATTA	0.251
GGAATTTA	0.173
ATTGGCTC	0.0983
ATACCCAG	-0.0813
ATACTTCG	-0.0772
GACAAAAC	0.179
AATTGGGT	0.331
ATAGTAAA	0.238
GAGAACAA	0.311
CATAATAA	0.105
ACAAATTG	0.173
GTTATTGA	0.117

Sequence	PBM E-score
AAAAATTG	0.0568
CTGACTAA	0.392
CATATCAA	0.275
AATGTGAA	0.255
AGTGAAGG	0.0123
ACGCGTTA	0.0763
GCTCTCCA	-0.215
GAAGAGCA	-0.258
CAGTCTAC	-0.192
CATGTTGC	-0.0984
AGACAATA	0.339
GTAGAGAA	0.0971
AGTACGAA	0.245
CATAACCA	0.0668
CCAGATAG	-0.0894
AATAATAT	0.337
GTTAGTGA	0.0844
ACTAAGAC	-0.0709
CTAATTTA	0.19
ATAATTTG	0.294
TACGGATA	0.0129
GATTGGTA	0.305
GTATCCGA	-0.0824
ACTGCCAG	-0.0114
AATAATTC	0.263

Sequence	PBM E-score
AATTAATA	0.353
GTCCTATA	-0.0462
ATTAATAG	0.228
ATCACTCG	0.0758
AACTAAAA	0.148
AATGCGAC	0.106
AATATATC	0.157
GCGGCTCA	0.0715
GATTACGA	0.291
AGAGCCCA	-0.112
TATGAATA	0.266
AGCGCGCA	0.24
CCGCCTGC	-0.278
ATCAGTTA	0.272
TATTACCA	0.196
TAATCCAA	0.24
CCAACAGC	0.0293
ATCCCTGA	-0.0313
ACATGTAC	0.112
AGCAACGA	0.117
GACAAGAA	0.127
GAGGTCTA	-0.165
CGGCTGTA	-0.147
ACTTACGA	0.315
CTCATTAA	0.0548

Sequence	PBM E-score
AGAACGAA	0.233
AATGCATA	0.0923
CTGTAACA	-0.0647
ATGACTAG	0.07
ATAAAAAA	0.187
ACCATAAA	0.141
GCAATATA	0.216
TAGGTCAA	0.0932
ATTAAAGG	0.199
ATATTAAT	0.351
ATCTAGAT	-0.0211
AAATGTAA	0.227
ACTGACCG	-0.0919
GATTATTA	0.198
ATTGCAAG	0.0639
ACCTAGTA	-0.119
CCATAATC	0.144
AATATATA	0.229
AAAATGGG	-0.0559
AAGTTATA	0.175
AGTATTAT	0.1
AATATAAC	0.247
TATATTAA	0.315
TCTAATAA	0.167
CTGATCGA	-0.239

Sequence	PBM E-score
AAGATAAG	0.0204
ATCGACTA	0.0167
ACATCCTC	-0.0125
ACATATTA	0.305
CAAATGAA	0.14
CAACATAG	0.144
ACCTCTCT	-0.175
GAATGATA	0.295
ACTAATGA	0.264
AAGTCGAA	-0.0326
ACACTCGT	0.00445
ATAGATTA	0.348
AAAATAAG	0.271
ATTACGCC	0.0197
CATTGGTA	0.0377
GGAGAAGA	-0.148
AAAATGAT	0.265
TAATAAGA	0.136
AGTAATCC	0.102
GTCGGAAA	0.263
AAGATACA	0.262
CTGATTTA	0.14
TGATAACA	0.258
AACGCGCC	-0.0619
CCTCGTAG	-0.00114

Sequence	PBM E-score
GAAACGAC	0.123
ATCAATTC	-0.0493
CCAATGCC	-0.162
AATAGCCG	0.0258
ATGGTGGA	-0.062
GGCGAAAA	0.256
ATTAATAC	0.201
TATAGAAA	0.0802
AGTGAGTG	-0.0641
AATCGAAG	0.256
GGATTGGA	0.19
ACCATGCG	0.0314
CGGCAGGC	-0.189
AATACACT	0.259
TGACGTCA	0.331
CAACCGCG	0.323
ATATCATA	0.271
AATAACAG	0.149
ATAATAAC	0.173
ATTTATTC	0.212
